A short description of assay [1]: qHTS assay to identify small molecule antagonists of the estrogen related receptor (ERR) signaling pathway from Tox21 library - cell viability counter screen (AID 1224834). Note: nearly all actives have a fitted effect of over 30% in size. The settings on record: ERR reporter cells viability, CellTiter-Fluor, 17.5 h; series mostly up to 92.4 µM. The gist of the method:
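CellTiter-Fluor fluorescence, read after 30 min at 37 C, measures viability of ERR cells. Cells plated at 2,000/well and incubated 6 h before pin-tool compound addition, then exposed 17.5 hours at 37 C.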

The target in assay [2] is Luciferin 4-monooxygenase (Photinus pyralis) (UniProt P08659). Nature of the assay: qHTS assay to identify small molecule inhibitors of firefly luciferase (AID 1224835). Note: nearly all actives have a fitted effect of over 25% in size. Particulars: purified P. pyralis luciferase, luminescence inhibition; series mostly up to 115 µM. In outline: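 Quantitative HTS format; KM concentrations of both substrates. Purified P. pyralis FLuc activity quantified from luminescence images.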

Assay [3] in a line: qHTS assay to identify small molecule agonists of the constitutive androstane receptor (CAR) signaling pathway - cell viability counter screen (AID 1224836). Note: nearly all actives have a fitted effect of over 45% in size. Particulars: HepG2-CYP2B6-hCAR viability, CellTiter-Fluor, 23 h, PK11195 added to every well; series mostly up to 92.4 µM. In outline:
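HepG2 cells stably carrying hCAR and a CYP2B6-2.2kb reporter were plated 4 h, then given compounds at 15 concentrations plus PK11195 (final 0.75 uM). After 23 h at 37 C, viability was read by CellTiter-Fluor fluorescence.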

The nature of assay [4]: qHTS assay to identify small molecule antagonists of the constitutive androstane receptor (CAR) signaling pathway - cell viability counter screen (AID 1224837). Note: nearly all actives have a fitted effect of over 45% in size. The settings on record: HepG2-CYP2B6-hCAR viability, CellTiter-Fluor, 23 h, co-treated with 50 nM CITCO; series mostly up to 92.4 µM. The gist of the method: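 Cytotoxicity counter-screen: CellTiter-Fluor fluorescence after 23 h compound exposure (15-point qHTS) in double-stable HepG2-CYP2B6-hCAR cells, with 50 nM CITCO added.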

Assay [5] addresses Nuclear receptor subfamily 1 group I member 3 (Homo sapiens) (UniProt Q14994). Kind of assay: qHTS assay to identify small molecule antagonists of the constitutive androstane receptor (CAR) signaling pathway (AID 1224838). Note: nearly all actives have a fitted effect of over 40% in size. The settings on record: HepG2-CYP2B6-hCAR luciferase, CITCO-stimulated, 24 h; series mostly up to 92.4 µM. In outline: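 Antagonism measured as luciferase signal (ONE-Glo, 30 min, room temperature) in CAR-stimulated cells: HepG2-CYP2B6-hCAR double-stable line exposed 24 hr at 37 C to compound in a 15-point series plus 50 nM CITCO.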

Assay [6] can be described thus: qHTS assay to identify small molecule antagonists of the estrogen related receptor signaling pathway with the pleiotropic PPARgamma coactivator (PGC) from Tox21 10K library - cell viability counter screen (AID 1224840; active = well fitted cell-killing curve with a large enough effect in the repeat runs, not every such curve was filed as active; note: nearly all actives have a fitted effect of over 40% in size). Particulars: PGC/ERR reporter cells viability, CellTiter-Fluor, 17.5 h; series mostly up to 92.4 µM. In outline: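 Counter-screen for cytotoxicity: after 17.5 h compound exposure at 37 C, CellTiter-Fluor reagent added to PGC/ERR cells for 30 min and fluorescence read. Cells were seeded at 2,000 per well 6 h before dosing.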

The nature of assay [7]: qHTS assay to identify small molecule antagonists of the estrogen related receptor signaling pathway with the pleiotropic PPARgamma coactivator (PGC) from Tox21 10K library (AID 1224841; call rule not given here; note: actives are mostly falling curves and most rising ones were filed inactive; nearly all actives have a fitted effect of over 50% in size). The settings on record: PGC/ERR reporter cell line, ONE-Glo luciferase, 18 h; series mostly up to 92.4 µM. In outline:
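Luminescence (One-Glo, 30 min at room temperature) after 18 h compound treatment at 37 C of PGC/ERR reporter cells plated at 2,000 cells/well and settled 6 h beforehand.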

Assay [8] in a line: qHTS assay to identify small molecule agonists of the estrogen related receptor signaling pathway with the pleiotropic PPARgamma coactivator (PGC) from Tox21 10K library (AID 1224842). Note: nearly all actives have a fitted effect of over 15% in size. Particulars: PGC/ERR reporter cell line, luciferase ONE-Glo, 18 h; series mostly up to 92.4 µM. The gist of the method:
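PGC/ERR reporter cells (NTP line) were seeded 2,000 per well, rested 6 h at 37 C/5% CO2, then pin-dosed with compounds in DMSO for 18 h at 37 C; luciferase read by One-Glo luminescence after 30 min at room temperature.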

The nature of assay [9]: qHTS assay to identify small molecule agonists of the hypoxia (HIF-1) signaling pathway - cell viability counter screen (AID 1224844; calls by dose curve; note: nearly all actives have a fitted effect of over 50% in size). Particulars: HRE-bla ME-180 viability, CellTiter-Glo luminescence, 17 h; series mostly up to 76.8 µM. The gist of the method:
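Cytotoxicity measured by CellTiter-Glo ATP luminescence in the wells also read for beta-lactamase signal. Cells were HRE-bla ME-180 (2,000/well, 0.5% dialyzed FBS), exposed to compounds for 17 h at 37C.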

Assay [10] in a line: qHTS assay to identify small molecule agonists of H2AX (AID 1224845; active = well fitted activation curve with a large enough effect in the signal ratio in the repeat runs, not every such curve was filed as active; the % refers to the signal ratio). The settings on record: CHO-K1 phospho-H2AX Ser139 HTRF, 3 h; series mostly up to 154 µM. The gist of the method:
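Wild-type CHO-K1 cells plated overnight, then exposed 3 hr at 37C to compounds at 15 concentrations (0.76% DMSO). Lysed, then HTRF anti-pH2AX(S139)-cryptate/anti-H2AX-d2 detection after 24 hr at room temperature; emissions 665 and 620 nm.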

Assay [11] in a line: qHTS assay to identify small molecule agonists of the hypoxia (HIF-1) signaling pathway (AID 1224846; active = well fitted activation curve with a large enough effect in the signal ratio in the repeat runs, not every such curve was filed as active; the % refers to the signal ratio). Particulars: HRE-bla ME-180 cells, beta-lactamase ratio, 17 h; series mostly up to 76.8 µM. The gist of the method: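 Compounds added to ME-180 cells carrying hypoxia-response-element beta-lactamase reporter (0.5% dialyzed FBS, 5 h preplating), 17 h at 37C; agonist activity detected by CCF4-AM B/G FRET read-out.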

Assay [12] in a line: qHTS assay to identify small molecule agonists of H2AX - cell viability counter screen (AID 1224847; calls by dose curve; note: top concentration of the series differs between compounds; nearly all actives have a fitted effect of over 30% in size). The settings on record: CHO-K1 viability, CellTiter-Glo luminescence, 3 h; series mostly up to 154 µM. The gist of the method: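 Wild-type CHO-K1 cells (10% FBS medium) were plated overnight at 37C, exposed to compounds at 15 concentrations for 3 hr at 37C (0.76% DMSO final), and viability was read as CellTiter-Glo luminescence after 30 min at room temperature.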

Assay [13] in a line: qHTS assay to identify small molecule antagonists of the estrogen related receptor (ERR) signaling pathway from Tox21 library (AID 1224848). Note: nearly all actives have a fitted effect of over 50% in size. The settings on record: ERR reporter cell line, luciferase antagonist mode, 18 h; series mostly up to 92.4 µM. In outline:
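Tox21 10K compounds in DMSO tested for ERR pathway antagonism in NTP's ERR cell line; 18 h, 37 C exposure; ONE-Glo luminescence.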

Assay [14] can be described thus: qHTS assay to identify small molecule agonists of the estrogen related receptor (ERR) signaling pathway from Tox21 library (AID 1224849; calls by dose curve; note: nearly all actives have a fitted effect of over 15% in size). Particulars: ERR reporter cell line, ONE-Glo luciferase, 18 h; at 92.4 µM (top of the series) unless noted. The gist of the method: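 Luminescent agonist read-out (One-Glo, 30-minute room-temperature incubation) following 18-hour compound treatment at 37 C of the ERR cell line, which had been plated 6 hours before dosing.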

Assay [15] can be described thus: qHTS RealTime-Glo MT Cell Viability Assay in HepG2 cells - 24 hour (AID 1224867). Note: nearly all actives have a fitted effect of over 50% in size. Particulars: RealTime-Glo luminescence; series mostly up to 76.8 µM. In outline:
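HepG2 cells were seeded at 600 cells/well together with NanoLuc luciferase and a cell-permeant prosubstrate, preincubated 5 h at 37 C/5% CO2, then pin-dosed with compounds in DMSO. Nonlytic luminescence from viable cells was read at each time point.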

Assay [16] can be described thus: qHTS RealTime-Glo MT Cell Viability Assay in HEK293 cells - 32 hour (AID 1224868). Particulars: RealTime-Glo luminescence; series mostly up to 76.8 µM. In outline:
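HEK293 cells were seeded at 600 cells/well together with NanoLuc luciferase and cell-permeant prosubstrate, preincubated 5 h at 37 C/5% CO2, then given compound in DMSO by pintool. Luminescence from viable-cell prosubstrate reduction was read repeatedly over 40 h.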

Assay [17] in a line: A CellTox Green Cytotoxicity Assay to monitor cytotoxicity in HEK293 cells - 0 hour (AID 1224869). Note: nearly all actives have a fitted effect of over 50% in size. The settings on record: CellTox Green fluorescence; series mostly up to 76.8 µM. The gist of the method: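 Fluorescence from a DNA-binding dye excluded by viable cells was measured repeatedly in the same HEK293 wells (600 cells/well) during continuous compound exposure at 37 C. Each assay gives one read point: 0, 8, 16, 24, 32 or 40 h.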

Assay [18] concerns the target Nuclear receptor subfamily 1 group I member 3 (Homo sapiens) (UniProt Q14994). Nature of the assay: qHTS assay to identify small molecule agonists of the constitutive androstane receptor (CAR) signaling pathway (AID 1224839).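 For activation: HepG2 cells stably carrying human CAR and a CYP2B6 luciferase reporter.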 Note: nearly all actives have a fitted effect of over 15% in size. Note: potency is the fitted concentration of half-maximal effect. The settings on record: HepG2 hCAR CYP2B6-luciferase, agonist mode, 24 h; series mostly up to 92.4 µM. The gist of the method:
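HepG2 cells stably expressing hCAR and a CYP2B6-2.2kb luciferase reporter were treated with compounds at 15 concentrations plus 0.75 uM PK11195 (final) for 24 h at 37 C; luminescence was read after ONE-Glo addition.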

Assay [19] addresses Thyrotropin receptor (Homo sapiens) (UniProt P16473). Nature of the assay: qHTS assay to identify small molecule agonists of the thyroid stimulating hormone receptor (TSHR) signaling pathway (AID 1224843; calls by dose curve; note: nearly all actives have a fitted effect of over 45% in size). Particulars: TSHR-HEK293 cells, cAMP HTRF, agonist mode, 30 min; series mostly up to 92.4 µM. In outline:
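Using 15 concentrations per compound in triplicate, cAMP production was monitored in TSHR-HEK293 cells after 30 min compound incubation at RT; HTRF reagents followed, with fluorescence intensity recorded after 1 h.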

SMILES strings stand for the structures. Values without a mark were called inactive. Inconclusive results are not listed. Active and inactive are the calls of the source. Unless noted, calls come from the whole dose curve; as a rule, active = well fitted curve in the direction sought with a large enough effect in the repeat runs; inconclusive = weak or mixed curves; inactive = no such curve, though single readings can be large; an effect the other way counts as inactive or inconclusive.
% is set by controls: 0 for no effect and ±100 for the full control effect.

Sequence of Thyrotropin receptor (Homo sapiens) (P16473 whole entry, looked up): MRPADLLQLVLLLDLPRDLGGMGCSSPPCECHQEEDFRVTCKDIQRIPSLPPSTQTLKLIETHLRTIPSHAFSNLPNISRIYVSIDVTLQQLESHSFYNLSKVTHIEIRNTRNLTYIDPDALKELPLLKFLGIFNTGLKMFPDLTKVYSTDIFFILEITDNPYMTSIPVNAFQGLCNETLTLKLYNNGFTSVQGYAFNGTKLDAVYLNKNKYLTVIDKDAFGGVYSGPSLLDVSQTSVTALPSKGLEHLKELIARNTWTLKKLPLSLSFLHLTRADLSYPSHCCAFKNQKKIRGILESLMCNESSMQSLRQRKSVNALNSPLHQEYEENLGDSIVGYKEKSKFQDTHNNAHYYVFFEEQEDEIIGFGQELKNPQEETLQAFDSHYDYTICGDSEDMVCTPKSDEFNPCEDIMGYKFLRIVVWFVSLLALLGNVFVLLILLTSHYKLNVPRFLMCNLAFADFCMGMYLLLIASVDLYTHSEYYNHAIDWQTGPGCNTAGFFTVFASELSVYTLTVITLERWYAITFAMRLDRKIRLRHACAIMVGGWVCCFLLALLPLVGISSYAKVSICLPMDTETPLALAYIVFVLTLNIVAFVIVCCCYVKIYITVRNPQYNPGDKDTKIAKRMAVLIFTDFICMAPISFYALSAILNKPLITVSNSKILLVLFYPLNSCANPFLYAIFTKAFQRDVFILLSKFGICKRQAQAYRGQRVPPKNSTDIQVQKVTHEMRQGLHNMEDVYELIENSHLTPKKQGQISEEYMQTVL
Sequence of Nuclear receptor subfamily 1 group I member 3 (Homo sapiens) (Q14994 whole entry, looked up): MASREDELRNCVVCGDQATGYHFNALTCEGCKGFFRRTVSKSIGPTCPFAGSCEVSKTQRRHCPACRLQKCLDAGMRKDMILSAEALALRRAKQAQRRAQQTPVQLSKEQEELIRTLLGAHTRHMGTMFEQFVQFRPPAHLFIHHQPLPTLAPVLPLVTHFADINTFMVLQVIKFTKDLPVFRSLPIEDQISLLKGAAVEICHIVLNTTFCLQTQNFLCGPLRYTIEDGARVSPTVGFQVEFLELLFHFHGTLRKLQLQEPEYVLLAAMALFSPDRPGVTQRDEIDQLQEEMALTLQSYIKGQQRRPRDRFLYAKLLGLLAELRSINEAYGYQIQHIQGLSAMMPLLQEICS
Sequence of Luciferin 4-monooxygenase (Photinus pyralis) (P08659 whole entry, looked up): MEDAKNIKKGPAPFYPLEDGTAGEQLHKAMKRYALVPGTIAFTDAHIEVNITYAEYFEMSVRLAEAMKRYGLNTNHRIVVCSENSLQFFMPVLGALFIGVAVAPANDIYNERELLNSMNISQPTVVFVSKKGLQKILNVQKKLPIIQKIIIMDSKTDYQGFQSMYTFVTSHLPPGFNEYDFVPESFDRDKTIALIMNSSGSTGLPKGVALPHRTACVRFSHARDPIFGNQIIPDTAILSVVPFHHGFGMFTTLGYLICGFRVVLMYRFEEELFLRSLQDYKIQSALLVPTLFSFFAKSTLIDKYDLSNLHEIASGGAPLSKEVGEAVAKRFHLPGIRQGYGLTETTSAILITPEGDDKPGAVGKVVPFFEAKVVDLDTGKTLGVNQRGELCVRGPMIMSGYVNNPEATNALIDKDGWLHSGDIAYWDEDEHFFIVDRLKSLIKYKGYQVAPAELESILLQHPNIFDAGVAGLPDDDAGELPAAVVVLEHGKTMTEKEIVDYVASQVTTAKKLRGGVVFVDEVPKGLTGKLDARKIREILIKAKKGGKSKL

For `CC1=C2[C@H]3OC(=O)[C@@H](C)[C@@H]3CC[C@@]2(C)C=CC1=O`, the Potency result in assay [1], in assay [2], in assay [3], in assay [4], in assay [5] and in assay [6] was “inactive” in each case. Besides, the Potency entry in assay [7], in assay [8], in assay [9], in assay [12], in assay [13] and in assay [15] was “inactive” each time. In assay [16], the Potency result was “inactive”. Also, the compound was classed as inactive in assay [10], in [11] and in assay [17]. Further, the activity change, positive = activation in assay [14] was 5.47% [at 42.5 µM].

For `COc1ccc2c(C(=O)c3ccc(Cl)cc3)c(C)n(CC(=O)O)c2c1`, the Potency entry in assay [1], in assay [2], in assay [3], in assay [4], in assay [18] and in assay [6] was “inactive” each time. The Potency entry in [9], in assay [15] and in [16] was “inactive” in each case. In addition, the outcome in assay [10] and in [17] was inactive.

Turning to `CCNc1nc(Cl)nc(NC(C)(C)C)n1`, the Potency entry in [1], in [2], in assay [3], in assay [4], in assay [5] and in assay [6] was “inactive” throughout. For the same compound, the Potency entry in assay [9], in assay [12], in assay [15] and in assay [16] was “inactive” in each case. The compound was classed as inactive in assay [10] and in [17].

Turning to `N[C@@H](Cc1ccc(Oc2cc(I)c(O)c(I)c2)c(I)c1)C(=O)O`, the Potency result in assay [1], in assay [2], in [3], in assay [4], in [5] and in [18] was “inactive” each time. Also, the Potency entry in assay [6], in assay [9], in assay [12], in [15] and in assay [16] was “inactive” in each case. For the same compound, the compound was classed as inactive in assay [10] and in assay [17].

`CCCOC(=O)c1cncn1C(C)c1ccccc1` (configuration not stated): the Potency entry in assay [1], in assay [2], in assay [3], in [4], in assay [5] and in [6] was “inactive” throughout. In addition, the Potency entry in assay [7], in assay [8], in assay [19], in assay [9], in [13] and in [15] was “inactive” each time. The compound was called inactive in [10], in assay [11] and in assay [17]. Also, the activity change, positive = activation in [14] is 0.709% [at 42.5 µM].

In the case of `COc1cccc([C@@]2(O)CCCC[C@@H]2CN(C)C)c1`, the Potency entry in assay [1], in assay [2], in assay [3], in [4], in assay [6] and in assay [7] was “inactive” in each case. The Potency result in assay [8], in [19], in assay [9], in assay [12], in assay [13] and in assay [15] was “inactive” in each case. Besides, the Potency result in assay [16] was “inactive”. Besides, the outcome in assay [10], in assay [11] and in [17] was inactive. Moreover, the activity change, positive = activation in assay [14] was 1.87% [at 42.5 µM].

Consider `C=C(Cl)CSC(=S)N(CC)CC`, for which the Potency entry in assay [1], in assay [2], in assay [3], in [4], in [5] and in [6] was “inactive” each time. For the same compound, the Potency entry in assay [9], in assay [12], in assay [15] and in assay [16] was “inactive” throughout. The outcome in assay [11] and in [17] was inactive.

With `O=C(O)CBr`, the Potency result in [1], in assay [2], in [3], in [4], in assay [6] and in assay [7] was “inactive” in each case. For the same compound, the Potency entry in assay [8], in assay [19], in assay [9], in assay [12], in [13] and in assay [15] was “inactive” throughout. Further, the Potency entry in assay [16] was “inactive”. Also, the call in assay [10] and in [17] was inactive. Moreover, in [14], the activity change, positive = activation is -0.0549%.

`CC(C)(C1CCC(O)CC1)C1CCC(O)CC1` (configuration not stated): the Potency entry in [1], in assay [2], in assay [3], in assay [4], in [5] and in [6] was “inactive” throughout. Further, the Potency entry in assay [9], in assay [15] and in assay [16] was “inactive” in each case. Besides, the Potency in [18] was 19.3 µM (active). The outcome in [10], in assay [11] and in assay [17] was inactive.

Values taken from PubChem BioAssay (Tox21).
